binder,measurement,setting,value
"KRPHQEFGISSQGAYL [PDE3B, Q13370]",selected by phage display,"KPNA4 68-487, O00629",confidence 2 (active)
"FPSSGFTDLAEIVSRI [PNPLA6, Q8IY17]",selected by phage display,"MAP1LC3A 2-121, Q9H492",confidence 3 (active)
"WATIEPAPDAASLLAS [AKAP13, Q12802]",selected by phage display,"MAP1LC3A 2-121, Q9H492",confidence 3 (active)
"GWDYGIGGGWDHISVR [TECPR1, Q7Z6L1]",selected by phage display,"MAP1LC3A 2-121, Q9H492",confidence 2 (active)
"GPDSFTVLGNSMPSVF [BCL9, O00512]",selected by phage display,"MAP1LC3A 2-121, Q9H492",confidence 4 (active)
same,selected by phage display,"MAP1LC3B 2-119, Q9GZQ8",confidence 3 (active)
"RGGGSVGSDVGQRLPV [KCNT1, Q5JUK3]",selected by phage display,"MAP1LC3A 2-121, Q9H492",confidence 2 (active)
"GVKRTYSEVYPGQQYL [ZMIZ2, Q8NF64]",selected by phage display,"KPNA4 68-487, O00629",confidence 3 (active)
"KRPRYDDTVKINSMGG [ZNF318, Q5VUA4]",selected by phage display,"KPNA4 68-487, O00629",confidence 3 (active)
"ESPSVKRMRLSEGWAT [MEF2C, Q06413]",selected by phage display,"KPNA4 68-487, O00629",confidence 2 (active)
"PINPSTGELSTSSSSN [MCC, P23508]",selected by phage display,"KEAP1 321-609, Q14145",confidence 4 (active)
"ELKRIKTEDGEGIVIA [FOXK2, Q01167]",selected by phage display,"KPNA4 68-487, O00629",confidence 2 (active)
"DLTESSSMVDGDWTMV [RIC1, Q4ADV7]",selected by phage display,"MAP1LC3A 2-121, Q9H492",confidence 4 (active)
same,selected by phage display,"MAP1LC3B 2-119, Q9GZQ8",confidence 4 (active)
"TDELLRHPVTGEVVER [C6orf132, Q5T0Z8]",selected by phage display,"KEAP1 321-609, Q14145",confidence 4 (active)
"WTDLENSIVSVERMQD [ABCC6, O95255]",selected by phage display,"MAP1LC3A 2-121, Q9H492",confidence 3 (active)
same,selected by phage display,"MAP1LC3B 2-119, Q9GZQ8",confidence 2 (active)
"WVWLGNEAELLESMGD [TMEM132C, Q8N3T6]",selected by phage display,"MAP1LC3A 2-121, Q9H492",confidence 4 (active)
same,selected by phage display,"MAP1LC3B 2-119, Q9GZQ8",confidence 3 (active)
"LENNSETGELQPVLPE [TRIM37, O94972]",selected by phage display,"KEAP1 321-609, Q14145",confidence 2 (active)
"MSSSPVKRQRMESALD [TALDO1, P37837]",selected by phage display,"KPNA4 68-487, O00629",confidence 3 (active)
"FDAVTGEFTGMPEQWA [PAK1, Q13153]",selected by phage display,"KEAP1 321-609, Q14145",confidence 3 (active)
"YDPVTGEWKSLAKLPE [KLHL24, Q6TFL4]",selected by phage display,"KEAP1 321-609, Q14145",confidence 3 (active)
"GPEAASGEWELLRLDS [ESPL1, Q14674]",selected by phage display,"MAP1LC3A 2-121, Q9H492",confidence 2 (active)
"WRDMTTITEDEISKLR [CACTIN, Q8WUQ7]",selected by phage display,"MAP1LC3A 2-121, Q9H492",confidence 2 (active)
"GLKRPASQDFEYLQEE [NRK, Q7Z2Y5]",selected by phage display,"KPNA4 68-487, O00629",confidence 2 (active)
"AEQSKRPRLEVGHQGV [EP400, Q96L91]",selected by phage display,"KPNA4 68-487, O00629",confidence 3 (active)
"GKRPYEAIEAGKAFRY [ZNF471, Q9BX82]",selected by phage display,"KPNA4 68-487, O00629",confidence 2 (active)
LESKRPRLEQVSDSHF,selected by phage display,"KPNA4 68-487, O00629",confidence 2 (active)
"TVNEWAHLQEDTNSHI [ANKRD62, A6NC57]",selected by phage display,"MAP1LC3A 2-121, Q9H492",confidence 4 (active)
"EDSIEPPHKRLALSSE [DMTF1, Q9Y222]",selected by phage display,"KPNA4 68-487, O00629",confidence 3 (active)
"VHTTSKRPRLDPVLAD [FAM90A22P, A8MWA6]",selected by phage display,"KPNA4 68-487, O00629",confidence 2 (active)
"DLKRRLDSITSSQSSA [KDR, P35968]",selected by phage display,"KPNA4 68-487, O00629",confidence 2 (active)
"TAQQLETTTERWLVID [CC2D1A, Q6P1N0]",selected by phage display,"MAP1LC3A 2-121, Q9H492",confidence 3 (active)
"VLPDALTDGSDVVSDL [CFAP36, Q96G28]",selected by phage display,"KEAP1 321-609, Q14145",confidence 2 (active)
"TDTHWTDLTHLIEKLK [TRIM59, Q8IWR1]",selected by phage display,"MAP1LC3A 2-121, Q9H492",confidence 3 (active)
"TENDDFAILFAPKAAM [ATG2B, Q96BY7]",selected by phage display,"MAP1LC3A 2-121, Q9H492",confidence 3 (active)
"ELKRKLEQEQKLVEVL [MKL2, Q9ULH7]",selected by phage display,"KPNA4 68-487, O00629",confidence 3 (active)
"WEDLEARINAENEVPI [CEP170B, Q9Y4F5]",selected by phage display,"MAP1LC3A 2-121, Q9H492",confidence 2 (active)
"AGVKRSAAEMYGSVTE [HNRNPC, P07910]",selected by phage display,"KPNA4 68-487, O00629",confidence 3 (active)
"AIKRGYDDLQTIVPTA [MLX, Q9UH92]",selected by phage display,"KPNA4 68-487, O00629",confidence 2 (active)
"DGDTLDSDEFAILDAP [ATG2A, Q2TAZ0]",selected by phage display,"MAP1LC3A 2-121, Q9H492",confidence 4 (active)
"DHQFPAKRPRLSEPQG [HJURP, Q8NCD3]",selected by phage display,"KPNA4 68-487, O00629",confidence 2 (active)
"RGLKRSLSEMEIGMVV [SRF, P11831]",selected by phage display,"KPNA4 68-487, O00629",confidence 2 (active)
"MVEAGGLLEKWTLLEE [APOBR, Q0VD83]",selected by phage display,"MAP1LC3A 2-121, Q9H492",confidence 4 (active)
"ANGWQIISSSSGATPT [SP1, P08047]",selected by phage display,"MAP1LC3A 2-121, Q9H492",confidence 4 (active)
"VLASMKNTYEVLDFLG [HIPK3, Q9H422]",selected by phage display,"MAP1LC3A 2-121, Q9H492",confidence 2 (active)
HEISLKRSYESVEGNI,selected by phage display,"KPNA4 68-487, O00629",confidence 3 (active)
SPNREWEVLQPAPHQV,selected by phage display,"MAP1LC3A 2-121, Q9H492",confidence 3 (active)
"WKRDSSGNKIMHPVSG [NUDT9, Q9BW91]",selected by phage display,"KPNA4 68-487, O00629",confidence 2 (active)
"HDDFVMIDFKPAFSKD [ATG13, O75143]",selected by phage display,"MAP1LC3A 2-121, Q9H492",confidence 3 (active)
"DFTFLRPLSVQQPTAL [PCDHGC5, Q9Y5F6]",selected by phage display,"MAP1LC3A 2-121, Q9H492",confidence 3 (active)
"PQALERADGSWAWVVL [SLC16A5, O15375]",selected by phage display,"MAP1LC3A 2-121, Q9H492",confidence 3 (active)
same,selected by phage display,"MAP1LC3B 2-119, Q9GZQ8",confidence 3 (active)
"QGSRQDSWEVVEGLRG [OSBPL3, Q9H4L5]",selected by phage display,"MAP1LC3A 2-121, Q9H492",confidence 2 (active)
"RQEEKQVLLQADWTLL [ZNF579, Q8NAF0]",selected by phage display,"MAP1LC3A 2-121, Q9H492",confidence 2 (active)
"YELLTENDMLPNMRIG [JAK2, O60674]",selected by phage display,"MAP1LC3A 2-121, Q9H492",confidence 2 (active)
same,selected by phage display,"MAP1LC3B 2-119, Q9GZQ8",confidence 2 (active)
"GWETVEMHPAYTEEEL [NUCB1, Q02818]",selected by phage display,"MAP1LC3A 2-121, Q9H492",confidence 2 (active)
"WEEFESLQKQEVKNLH [PTPN6, P29350]",selected by phage display,"MAP1LC3A 2-121, Q9H492",confidence 2 (active)
"PSPETGEAKRSAFVEV [PRDM8, Q9NQV8]",selected by phage display,"KEAP1 321-609, Q14145",confidence 3 (active)
"LEDSFAHLQLSGDNTA [RNF146, Q9NTX7]",selected by phage display,"MAP1LC3A 2-121, Q9H492",confidence 3 (active)
"EWQHLDSAQRTPYRDM [ZNF487, B1APH4]",selected by phage display,"MAP1LC3A 2-121, Q9H492",confidence 2 (active)
"SPTILGKRSYEQHNGV [MTA1, Q13330]",selected by phage display,"KPNA4 68-487, O00629",confidence 2 (active)
"QVDEVTDLLASFTSLS [ANKRD54, Q6NXT1]",selected by phage display,"MAP1LC3A 2-121, Q9H492",confidence 3 (active)
"SLAPVKRTYEQMEFPL [ADNP, Q9H2P0]",selected by phage display,"KPNA4 68-487, O00629",confidence 3 (active)
"NLAPSDEESSWTTLSQ [APBB2, Q92870]",selected by phage display,"MAP1LC3A 2-121, Q9H492",confidence 2 (active)

# From publication PMC8769072, “Proteome‐scale mapping of binding sites in the unstructured regions of the human proteome” (Molecular Systems Biology, 2022)
# Chain of KEAP1 321-609, Q14145 (Q14145 321-609): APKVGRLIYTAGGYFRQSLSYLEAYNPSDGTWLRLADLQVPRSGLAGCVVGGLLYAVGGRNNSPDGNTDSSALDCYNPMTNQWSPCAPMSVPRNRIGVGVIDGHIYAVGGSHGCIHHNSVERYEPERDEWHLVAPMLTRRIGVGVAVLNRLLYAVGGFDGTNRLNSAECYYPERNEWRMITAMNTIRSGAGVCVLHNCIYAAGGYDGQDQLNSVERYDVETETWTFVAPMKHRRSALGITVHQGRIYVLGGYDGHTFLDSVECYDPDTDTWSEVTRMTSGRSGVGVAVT
# Chain of KPNA4 68-487, O00629 (O00629 68-487): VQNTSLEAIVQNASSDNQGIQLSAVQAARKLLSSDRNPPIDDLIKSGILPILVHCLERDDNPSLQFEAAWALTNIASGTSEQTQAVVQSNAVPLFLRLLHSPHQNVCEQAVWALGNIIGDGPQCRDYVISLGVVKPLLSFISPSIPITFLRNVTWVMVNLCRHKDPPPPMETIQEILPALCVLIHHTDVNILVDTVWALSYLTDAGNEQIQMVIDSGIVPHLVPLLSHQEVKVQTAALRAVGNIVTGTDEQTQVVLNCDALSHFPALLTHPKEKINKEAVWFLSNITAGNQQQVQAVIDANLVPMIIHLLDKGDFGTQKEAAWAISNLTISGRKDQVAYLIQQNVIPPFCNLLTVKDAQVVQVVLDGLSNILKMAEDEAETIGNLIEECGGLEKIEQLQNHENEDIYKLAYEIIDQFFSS
